Results as given in the supplement of paper PMC12645437, “Orthogonal IMiD-Degron Pairs Induce Selective Protein Degradation in Cells” (ACS Chemical Biology, 2025).
Whole data set: some 8,300 sequences, median “log2 fold change of degron read counts, EGFP-low vs EGFP+ sorted cells (limma voom), compound-induced degradation” near -1.1, cut for the highest 2% near 3.2. This excerpt belongs to a sample that is enriched for the highest values.

Molecular target: T1, CRBN, Q96SW2
T1 chain: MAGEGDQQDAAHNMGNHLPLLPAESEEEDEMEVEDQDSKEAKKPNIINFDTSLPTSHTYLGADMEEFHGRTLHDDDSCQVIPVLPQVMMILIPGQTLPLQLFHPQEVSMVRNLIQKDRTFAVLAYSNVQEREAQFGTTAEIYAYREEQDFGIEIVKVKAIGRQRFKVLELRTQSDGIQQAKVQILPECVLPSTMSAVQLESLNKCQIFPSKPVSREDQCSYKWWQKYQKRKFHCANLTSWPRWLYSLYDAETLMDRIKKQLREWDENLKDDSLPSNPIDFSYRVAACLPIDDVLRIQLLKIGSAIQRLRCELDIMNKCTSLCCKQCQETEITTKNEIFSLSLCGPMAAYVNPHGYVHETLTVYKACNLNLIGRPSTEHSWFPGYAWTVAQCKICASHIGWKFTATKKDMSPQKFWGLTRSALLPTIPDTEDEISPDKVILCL
Experiment: log2 fold change of degron read counts, EGFP-low vs EGFP+ sorted cells (limma voom), compound-induced degradation; higher = more compound-induced degradation of the degron-EGFP fusion; degrons are variants of IKZF1/3 zinc finger 2; compound dose not given here
Details: Jurkat, 18 h
Method: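 Pooled library of 8380 IKZF3 ZF2 degron mutants (positions 146-167 varied within the IKZF3 130-189 degron; only the varied core is printed, flanks not printed) fused to EGFP with IRES-mCherry, lentivirally expressed in Jurkat cells. mCherry+ cells were treated with one IMiD compound for 18 h (dose not stated) and FACS-sorted into EGFP-low and EGFP+ populations. Degron sequences were counted by NGS, and log2FC (EGFP-low vs EGFP+) was estimated by limma voom over 3 biological replicates.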

[1] = compound: compound 19 (5-tert-butyl-thalidomide)
[2] = compound: compound 22 (5-morpholino-thalidomide)
[3] = compound: compound 33 (diphenyl IMiD analogue)
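Also: pooled lentiviral library of zinc finger degron-EGFP fusions in mCherry-positive Jurkat cells, FACS-sorted after compound exposure, with degron abundance counted by next-generation sequencing.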

Sequence: FDCPICGREFTQKGNLLRHIKL [46F_47D_49P_50I_52G_53R_54E_55F_67L_, Q9UKT9]
- log2 fold change of degron read counts [1]: -1.43
- log2 fold change of degron read counts [2]: -1.65
- log2 fold change of degron read counts [3]: -0.206
- log2 fold change of degron read counts (compound: thalidomide): 0.273

Sequence: FQCPICGHKFTQKGNLLRHIKL [46F_47Q_49P_50I_52G_53H_54K_55F_67L_, Q9UKT9]
- log2 fold change of degron read counts [1]: -1.95
- log2 fold change of degron read counts [2]: -1.73
- log2 fold change of degron read counts [3]: -1.82
- log2 fold change of degron read counts (compound: thalidomide): 0.342

Sequence: FDCDICGATFTQKGNLLRHIKL [46F_47D_49D_50I_52G_53A_54T_55F_67L_, Q9UKT9]
- log2 fold change of degron read counts [1]: -0.229
- log2 fold change of degron read counts [2]: -1.86
- log2 fold change of degron read counts [3]: -1.66
- log2 fold change of degron read counts (compound: thalidomide): -1.78

Sequence: FICNQCGAGFTQKGNLLRHIKL [46F_47I_49N_50Q_52G_53A_54G_55F_67L_, Q9UKT9]
- log2 fold change of degron read counts [1]: -2.57
- log2 fold change of degron read counts [2]: -1.54
- log2 fold change of degron read counts [3]: -0.787
- log2 fold change of degron read counts (compound: thalidomide): -0.966

Sequence: FYCPICGHNFTQKGNLLRHIKL [46F_47Y_49P_50I_52G_53H_54N_55F_67L_, Q9UKT9]
- log2 fold change of degron read counts [1]: -1.61
- log2 fold change of degron read counts [2]: -1.84
- log2 fold change of degron read counts [3]: -0.993
- log2 fold change of degron read counts (compound: thalidomide): -1.92

Sequence: LVCPICGFPCTQKGNLLRHIKL [46L_47V_49P_50I_52G_53F_54P_55C_67L_, Q9UKT9]
- log2 fold change of degron read counts [1]: 0.138
- log2 fold change of degron read counts [2]: 1.61
- log2 fold change of degron read counts [3]: 0.747
- log2 fold change of degron read counts (compound: thalidomide): 1.9

Sequence: LLCPICGFSCTQKGNLLRHIKL [46L_47L_49P_50I_52G_53F_54S_55C_67L_, Q9UKT9]
- log2 fold change of degron read counts [1]: 1.38
- log2 fold change of degron read counts [2]: 0.88
- log2 fold change of degron read counts [3]: 1.79
- log2 fold change of degron read counts (compound: thalidomide): 2.5

Sequence: LMCPICGFSCTQKGNLLRHIKL [46L_47M_49P_50I_52G_53F_54S_55C_67L_, Q9UKT9]
- log2 fold change of degron read counts [1]: 1.63
- log2 fold change of degron read counts [2]: 2.78
- log2 fold change of degron read counts [3]: 2.99
- log2 fold change of degron read counts (compound: thalidomide): 2.69

Sequence: LGCPICGFECTQKGNLLRHIKL [46L_47G_49P_50I_52G_53F_54E_55C_67L_, Q9UKT9]
- log2 fold change of degron read counts [1]: 1.95
- log2 fold change of degron read counts [2]: 0.368
- log2 fold change of degron read counts [3]: 0.47
- log2 fold change of degron read counts (compound: thalidomide): 0.369

Sequence: LKCPICGFSCTQKGNLLRHIKL [46L_47K_49P_50I_52G_53F_54S_55C_67L_, Q9UKT9]
- log2 fold change of degron read counts [1]: 1.33
- log2 fold change of degron read counts [2]: -0.186
- log2 fold change of degron read counts [3]: -0.695
- log2 fold change of degron read counts (compound: thalidomide): 1.64

Sequence: LDCPICGFSCTQKGNLLRHIKL [46L_47D_49P_50I_52G_53F_54S_55C_67L_, Q9UKT9]
- log2 fold change of degron read counts [1]: 1.61
- log2 fold change of degron read counts [2]: 0.446
- log2 fold change of degron read counts [3]: 1.19
- log2 fold change of degron read counts (compound: thalidomide): 2.17

Sequence: LECPICGFSCTQKGNLLRHIKL [46L_47E_49P_50I_52G_53F_54S_55C_67L_, Q9UKT9]
- log2 fold change of degron read counts [1]: 1.9
- log2 fold change of degron read counts [2]: 0.453
- log2 fold change of degron read counts [3]: 2.42
- log2 fold change of degron read counts (compound: thalidomide): 3.62

Sequence: LICPICGFSCTQKGNLLRHIKL [46L_47I_49P_50I_52G_53F_54S_55C_67L_, Q9UKT9]
- log2 fold change of degron read counts [1]: 0.996
- log2 fold change of degron read counts [2]: 3.08
- log2 fold change of degron read counts [3]: 2.1
- log2 fold change of degron read counts (compound: thalidomide): 3.18

Sequence: LACPICGFSCTQKGNLLRHIKL [46L_47A_49P_50I_52G_53F_54S_55C_67L_, Q9UKT9]
- log2 fold change of degron read counts [1]: 3.69
- log2 fold change of degron read counts [2]: 3.18
- log2 fold change of degron read counts [3]: 2.48
- log2 fold change of degron read counts (compound: thalidomide): 2.94

Sequence: LSCPICGFSCTQKGNLLRHIKL [46L_47S_49P_50I_52G_53F_54S_55C_67L_, Q9UKT9]
- log2 fold change of degron read counts [1]: 3.04
- log2 fold change of degron read counts [2]: 3.05
- log2 fold change of degron read counts [3]: 2.54
- log2 fold change of degron read counts (compound: thalidomide): 2.8

Sequence: LGCPICGFSCTQKGNLLRHIKL [46L_47G_49P_50I_52G_53F_54S_55C_67L_, Q9UKT9]
- log2 fold change of degron read counts [1]: 3.62
- log2 fold change of degron read counts [2]: 2.62
- log2 fold change of degron read counts [3]: 2.12
- log2 fold change of degron read counts (compound: thalidomide): 1.55

Sequence: LHCPICGFSCTQKGNLLRHIKL [46L_47H_49P_50I_52G_53F_54S_55C_67L_, Q9UKT9]
- log2 fold change of degron read counts [1]: 3.33
- log2 fold change of degron read counts [2]: 3.49
- log2 fold change of degron read counts [3]: 2.83
- log2 fold change of degron read counts (compound: thalidomide): 2.54

Sequence: LTCEICGFWCTQKGNLLRHIKL [46L_47T_49E_50I_52G_53F_54W_55C_67L_, Q9UKT9]
- log2 fold change of degron read counts [1]: -0.648
- log2 fold change of degron read counts [2]: -0.501
- log2 fold change of degron read counts [3]: 0.784
- log2 fold change of degron read counts (compound: thalidomide): 0.539
